Reference: PubChem BioAssay (NCI)
About 83,000 compounds went through this panel and 20% of them were active in at least one assay; those are over-represented in the sample as a whole.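 48-hour exposure, single concentration, 96-well plates; percent growth endpoint where 0 means no net growth. Active: below 10.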 Values without a mark were called inactive. Activity calls are given as the source filed them.

Columns and labels:
Test in all cases: NCI-60 one-dose screen, 48 h (100 = growth as untreated, 0 = no growth, -100 = all killed)
Conditions in all cases: 10 µM unless noted
DU-145 prostate = test system: DU-145 prostate
K-562 leukemia = test system: K-562 leukemia
MALME-3M melanoma = test system: MALME-3M melanoma
MDA-MB-231 breast = test system: MDA-MB-231 breast
RXF 393 renal = test system: RXF 393 renal
SF-268 CNS = test system: SF-268 CNS
SF-295 CNS = test system: SF-295 CNS
SF-539 CNS = test system: SF-539 CNS
UACC-257 melanoma = test system: UACC-257 melanoma
M14 melanoma = test system: M14 melanoma
HCT-15 colon = test system: HCT-15 colon
HT29 colon = test system: HT29 colon
SNB-75 CNS = test system: SNB-75 CNS
SNB-19 CNS = test system: SNB-19 CNS
U251 CNS = test system: U251 CNS
PC-3 prostate = test system: PC-3 prostate
SK-MEL-5 melanoma = test system: SK-MEL-5 melanoma
UACC-62 melanoma = test system: UACC-62 melanoma
LOX IMVI melanoma = test system: LOX IMVI melanoma
SK-MEL-28 melanoma = test system: SK-MEL-28 melanoma

Structure (SMILES) | growth (DU-145 prostate) | growth (K-562 leukemia) | growth (MALME-3M melanoma) | growth (MDA-MB-231 breast) | growth (RXF 393 renal) | growth (SF-268 CNS) | growth (SF-295 CNS) | growth (SF-539 CNS) | growth (UACC-257 melanoma) | growth (M14 melanoma) | growth (HCT-15 colon) | growth (HT29 colon) | growth (SNB-75 CNS) | growth (SNB-19 CNS) | growth (U251 CNS) | growth (PC-3 prostate) | growth (SK-MEL-5 melanoma) | growth (UACC-62 melanoma) | growth (LOX IMVI melanoma) | growth (SK-MEL-28 melanoma)
COc1ccc(S(=O)(=O)NCCNc2nccc(-c3c(-c4cccc(F)c4)nc4sccn34)n2)cc1 | 48.3% | 23% | 49.1% | 61.4% | 28.8% | 35.4% | 58.5% | 77.4% | 66.7% | 38.4% | 23.4% | 23.9% | -0.29% (active) | 58.3% | 52.5% | 29.4% | 9.62% (active) | 39% | 32.9% | 60%
CCCCc1ccc(Nc2ccc(Nc3ccc(CCCC)cc3S(=O)(=O)O)c3c2C(=O)c2ccccc2C3=O)c(S(=O)(=O)O)c1 | 107% | 114% | 110% | 83.1% | 95% | 99.7% | 101% | 96.5% | 88.3% | 101% | 104% | 113% | 89.9% | 104% | 103% | 39.1% | 91.9% | 84.5% | 86.4% | 108%
N#CC1=C(NC=O)Oc2c(ccc3ccccc23)C1c1ccccc1 (stereo not given) | 41.3% | 15.1% | 66.8% | 31.9% | 25.5% | 41.3% | 29.3% | 8.89% (active) | 41.5% | 10.2% | 30.3% | 94% | 2.51% (active) | 30.8% | 21.6% | 18.3% | -33.1% (active) | 30.9% | 34.1% | 60.2%
CCN(CC)S(=O)(=O)c1cccc(-c2ccc3c(NC(=O)C4CC4)n[nH]c3c2)c1 | 25.4% [6.25 µM] | 9.65% [6.25 µM] (active) | 21.1% [6.25 µM] | 38.5% [6.25 µM] | -11.7% [6.25 µM] (active) | 35.8% [6.25 µM] | 5.94% [6.25 µM] (active) | -2.68% [6.25 µM] (active) | 21.5% [6.25 µM] | 8.28% [6.25 µM] (active) | 23.5% [6.25 µM] | 3.07% [6.25 µM] (active) | -7.53% [6.25 µM] (active) | 30.6% [6.25 µM] | 12.1% [6.25 µM] | 16.9% [6.25 µM] | -37.2% [6.25 µM] (active) | 28.7% [6.25 µM] | 10.5% [6.25 µM] | 29.2% [6.25 µM]
NC(=N\N=C/c1ccccc1[N+](=O)[O-])/C(N)=N\N=C/c1ccccc1[N+](=O)[O-] | 107% | 101% | 146% | 107% | 103% | 99.7% | 105% | 97.2% | 113% | 111% | 105% | 103% | 97.9% | 106% | 108% | 102% | 105% | 108% | 104% | 118%
COc1cc(/C=N/NC(=O)Cn2c(C(C)C)nc3ccccc32)ccc1O | 110% | 100% | 105% | 95.5% | 95.7% | 91.2% | 104% | 94.4% | 98.2% | 92.6% | 98.7% | 98.2% | 81.5% | 99.4% | 110% | 94.8% | 97.6% | 89.8% | 102% | 109%
Cn1ccc2c(c1=O)C(=O)c1nccc3c1c-2nc1ccccc13 | -88.3% (active) | -46.6% (active) | 89.3% | -85.5% (active) | 40.8% | -69.2% (active) | -66% (active) | -28.9% (active) | 108% | 82.9% | -61.4% (active) | -76.7% (active) | 60.2% | -74.4% (active) | -92.9% (active) | -44.8% (active) | 95% | 91.7% | -98.4% (active) | 106%
COc1cccc(-c2nc3sccn3c2/C=C/C(=O)c2ccc(C(F)(F)F)cc2)c1 | 88.4% | 51.8% | 104% | 89.6% | 67.7% | 89.2% | 106% | 96.6% | 73.9% | 85.4% | 69.1% | 75.3% | 81.7% | 79.7% | 83.2% | 63.2% | 71.5% | 66.1% | 88.3% | 83.6%
COc1nc(N(C)O)nc(N(C)O)n1 | 23.5% | 20.3% | 58.6% | 49.1% | 58.5% | 30.9% | 60.6% | 20.1% | 39.6% | 15% | 23.9% | 46.3% | 74.5% | 31.8% | 27.2% | 42.9% | 13.1% | 11.5% | 14.8% | 53.2%
CC(C)C(=O)Nc1n[nH]c2cc(-c3cccc(NS(=O)(=O)C4CC4)c3)ccc12 | 85.9% | 23.2% | 66.1% | 58.4% | 88.9% | 76.1% | 56.3% | 77.8% | 66.8% | 55.7% | 84.3% | 76.2% | 54.3% | 89.7% | 79.5% | 64% | 24.5% | 54.4% | 64.6% | 78.4%
Cc1cccc(NC(=O)N/C(N)=N/c2nc(C)c(C)s2)c1 | 71.6% | 10.7% | 58.5% | 65.2% | 78.2% | 75.1% | 48.6% | 56.7% | 62.2% | 28.1% | 22.2% | 18.9% | -3.93% (active) | 65.4% | 45% | 62% | 59.2% | 49.1% | 42.7% | 60.7%
NC(=S)Nc1cccc(O)c1 | 121% | 106% | 102% | 96.7% | 120% | 109% | 100% | 95.8% | 92.9% | 98.4% | 88.3% | 103% | 83.8% | 99.3% | 95.5% | 105% | 106% | 90.5% | 87.8% | 110%
O=C1NC(=Nc2ccc(Cl)cc2)S/C1=C\c1cn(-c2ccccc2)nc1-c1ccccc1 | 89% | 92.1% | 83.8% | 88.4% | 97% | 84.5% | 94.5% | 81% | 91.6% | 97.1% | 76% | 77.5% | 65.8% | 90.2% | 18.4% | 56.5% | 94.9% | 87.1% | 90.5% | 97.8%
Cc1cc(=O)oc2c1ccc1oc(C#N)c(C)c12 | 102% | 108% | 97.2% | 107% | 113% | 99.9% | 102% | 98.9% | 105% | 100% | 98.9% | 93.4% | 92.9% | 99.9% | 99.4% | 90.4% | 100% | 99.9% | 88.2% | 96.5%
C[C@@]1(CCC#N)[C@H]2CC[C@@H]3[C@H]4[C@H](C(=O)/C=C/c5cccnc5)CC[C@]4(C#N)CC[C@@]3(C)[C@]2(C)CC[C@H]1C(=O)/C=C/c1cccnc1 | 81.5% | 23.2% | 109% | 93.4% | 69.7% | 61.7% | 100% | 83.7% | 67.5% | 74.7% | 31.5% | 24.1% | 72.7% | 86.9% | 64.1% | 65% | 77.3% | 52.4% | 17.5% | 97.3%
